# Reference: PubChem BioAssay AID1159580 (chemical genetic matrix, 2015)
# Among all 5,500 compounds or so, about 2,000 (36%) were called active. Roughly 18% stayed inconclusive and do not appear here. The list shows a part of the results. A number with no mark means an inactive call. Rule as the data show it: active = normalized growth mostly below about 0.91 (no sharp cut-off); inconclusive = no clear call, values can overlap the other calls; inactive = mostly above about 0.92.
# Assay: chemical genetic growth profiling, strain panel (AID 1159580);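 also: tested at 20 µM; growth read once vehicle control cultures reached saturation at 30 °C; 1 = growth at the plate median or of vehicle wells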
# Details: growth OD
smiles,measurement,setting,value
CC[C@@]1(O)C(=O)OCc2c1cc1n(c2=O)Cc2cc3cc(O)ccc3nc2-1,normalized growth,"S. cerevisiae deletion strains, locus YKL068W, stronger effect = lower value",0.996
same,normalized growth,"S. cerevisiae deletion strains, locus YKL085W, strain MDH1 (second series), stronger effect = lower value",1.01
same,normalized growth,"S. cerevisiae deletion strains, locus YKL085W, strain MDH1, stronger effect = lower value",1.01
same,normalized growth,"S. cerevisiae deletion strains, locus YKL160W, strain elf1, stronger effect = lower value",1.02
same,normalized growth,"S. cerevisiae deletion strains, locus YKL190W, strain CNB1, stronger effect = lower value",1.02
same,normalized growth,"S. cerevisiae deletion strains, locus YKR001C, strain vps1, stronger effect = lower value",1
same,normalized growth,"S. cerevisiae deletion strains, locus YKR026C, strain gcn3, stronger effect = lower value",0.997
same,normalized growth,"S. cerevisiae deletion strains, locus YKR091W, strain srl3, stronger effect = lower value",1.01
same,normalized growth,"S. cerevisiae deletion strains, locus YLL001W, strain dnm1, stronger effect = lower value",1
same,normalized growth,"S. cerevisiae deletion strains, locus YLL026W, stronger effect = lower value",1.02
same,normalized growth,"S. cerevisiae deletion strains, locus YLL041C, strain sdh2, stronger effect = lower value",1.02
same,normalized growth,"S. cerevisiae deletion strains, locus YLR027C, strain aat2, stronger effect = lower value",1
same,normalized growth,"S. cerevisiae deletion strains, locus YLR039C, strain RIC1, stronger effect = lower value",1.03
same,normalized growth,"S. cerevisiae deletion strains, locus YLR058C, strain SHM2, stronger effect = lower value",1.02
same,normalized growth,"S. cerevisiae deletion strains, locus YLR102C, strain apc9, stronger effect = lower value",0.992
same,normalized growth,"S. cerevisiae deletion strains, locus YLR113W, strain HOG1, stronger effect = lower value",0.942
same,normalized growth,"S. cerevisiae deletion strains, locus YLR221C, strain rsa3, stronger effect = lower value",0.966
same,normalized growth,"S. cerevisiae deletion strains, locus YLR258W, strain gsy2, stronger effect = lower value",1.03
same,normalized growth,"S. cerevisiae deletion strains, locus YLR262C, strain YPT6 (second series), stronger effect = lower value",0.984
same,normalized growth,"S. cerevisiae deletion strains, locus YLR262C, strain YPT6, stronger effect = lower value",1.04
same,normalized growth,"S. cerevisiae deletion strains, locus YLR268W, strain sec22, stronger effect = lower value",0.96
same,normalized growth,"S. cerevisiae deletion strains, locus YLR320W, strain mms22, stronger effect = lower value",0.884
same,normalized growth,"S. cerevisiae deletion strains, locus YLR330W, strain CHS5, stronger effect = lower value",1.02
same,normalized growth,"S. cerevisiae deletion strains, locus YLR342W, strain FKS1 (second series), stronger effect = lower value",0.995
same,normalized growth,"S. cerevisiae deletion strains, locus YLR342W, strain FKS1, stronger effect = lower value",1.01
same,normalized growth,"S. cerevisiae deletion strains, locus YLR357W, strain rsc2, stronger effect = lower value",1.03
same,normalized growth,"S. cerevisiae deletion strains, locus YLR370C, strain arc18, stronger effect = lower value",1.01
same,normalized growth,"S. cerevisiae deletion strains, locus YLR371W, strain rom2, stronger effect = lower value",0.994
same,normalized growth,"S. cerevisiae deletion strains, locus YLR384C, strain iki3, stronger effect = lower value",1.02
same,normalized growth,"S. cerevisiae deletion strains, locus YLR418C, strain cdc73, stronger effect = lower value",1.02
same,normalized growth,"S. cerevisiae deletion strains, locus YML016C, strain PPZ1, stronger effect = lower value",1.02
same,normalized growth,"S. cerevisiae deletion strains, locus YML032C, strain rad52, stronger effect = lower value",0.407 (active)
same,normalized growth,"S. cerevisiae deletion strains, locus YML120C, strain ndi1, stronger effect = lower value",0.995
same,normalized growth,"S. cerevisiae deletion strains, locus YML124C, strain tub3, stronger effect = lower value",0.983
same,normalized growth,"S. cerevisiae deletion strains, locus YMR058W, strain fet3, stronger effect = lower value",1.01
same,normalized growth,"S. cerevisiae deletion strains, locus YMR078C, strain ctf18, stronger effect = lower value",0.947
same,normalized growth,"S. cerevisiae deletion strains, locus YMR125W, strain sto1, stronger effect = lower value",1.03
same,normalized growth,"S. cerevisiae deletion strains, locus YMR129W, stronger effect = lower value",1.02
same,normalized growth,"S. cerevisiae deletion strains, locus YMR205C, strain PFK2, stronger effect = lower value",0.98
same,normalized growth,"S. cerevisiae deletion strains, locus YMR223W, strain ubp8, stronger effect = lower value",0.981
same,normalized growth,"S. cerevisiae deletion strains, locus YMR231W, strain pep5, stronger effect = lower value",1
same,normalized growth,"S. cerevisiae deletion strains, locus YMR263W, strain SAP30, stronger effect = lower value",1.03
same,normalized growth,"S. cerevisiae deletion strains, locus YMR307W, strain GAS1, stronger effect = lower value",1.03
same,normalized growth,"S. cerevisiae deletion strains, locus YNL067W, strain RPL9B, stronger effect = lower value",1.01
same,normalized growth,"S. cerevisiae deletion strains, locus YNL071W, strain lat1, stronger effect = lower value",1.02
same,normalized growth,"S. cerevisiae deletion strains, locus YNL128W, strain TEP1, stronger effect = lower value",1.02
same,normalized growth,"S. cerevisiae deletion strains, locus YNL183C, strain NPR1, stronger effect = lower value",0.91
same,normalized growth,"S. cerevisiae deletion strains, locus YNL209W, strain ssb2, stronger effect = lower value",1.03
same,normalized growth,"S. cerevisiae deletion strains, locus YNL233W, strain BNI4, stronger effect = lower value",1.01
same,normalized growth,"S. cerevisiae deletion strains, locus YNL248C, strain rpa49, stronger effect = lower value",1.03
same,normalized growth,"S. cerevisiae deletion strains, locus YNL250W, strain rad50, stronger effect = lower value",0.429 (active)
same,normalized growth,"S. cerevisiae deletion strains, locus YNL271C, strain bni1, stronger effect = lower value",0.991
same,normalized growth,"S. cerevisiae deletion strains, locus YNL298W, strain CLA4, stronger effect = lower value",0.992
same,normalized growth,"S. cerevisiae deletion strains, locus YNL307C, strain MCK1, stronger effect = lower value",0.979
same,normalized growth,"S. cerevisiae deletion strains, locus YNL322C, strain KRE1 (second series), stronger effect = lower value",1.06
same,normalized growth,"S. cerevisiae deletion strains, locus YNL322C, strain KRE1, stronger effect = lower value",1.01
same,normalized growth,"S. cerevisiae deletion strains, locus YNR049C, strain mso1, stronger effect = lower value",1
same,normalized growth,"S. cerevisiae deletion strains, locus YNR052C, strain pop2, stronger effect = lower value",0.997
same,normalized growth,"S. cerevisiae deletion strains, locus YOL012C, strain htz1",0.802
same,normalized growth,"S. cerevisiae deletion strains, locus YOL147C, strain pex11, stronger effect = lower value",0.983
same,normalized growth,"S. cerevisiae deletion strains, locus YOR001W, strain rrp6, stronger effect = lower value",0.967
same,normalized growth,"S. cerevisiae deletion strains, locus YOR061W, strain CKA2, stronger effect = lower value",1.02
same,normalized growth,"S. cerevisiae deletion strains, locus YOR069W, strain VPS5, stronger effect = lower value",1.02
same,normalized growth,"S. cerevisiae deletion strains, locus YOR070C, strain gyp1, stronger effect = lower value",1.01
same,normalized growth,"S. cerevisiae deletion strains, locus YOR080W, strain dia2, stronger effect = lower value",1.01
same,normalized growth,"S. cerevisiae deletion strains, locus YOR083W, strain WHI5, stronger effect = lower value",1
same,normalized growth,"S. cerevisiae deletion strains, locus YOR106W, strain vam3, stronger effect = lower value",1.03
same,normalized growth,"S. cerevisiae deletion strains, locus YOR136W, strain idh2, stronger effect = lower value",0.971
same,normalized growth,"S. cerevisiae deletion strains, locus YOR144C, strain elg1, stronger effect = lower value",0.988
same,normalized growth,"S. cerevisiae deletion strains, locus YOR184W, strain ser1, stronger effect = lower value",0.972
same,normalized growth,"S. cerevisiae deletion strains, locus YOR231W, strain MKK1, stronger effect = lower value",0.951
same,normalized growth,"S. cerevisiae deletion strains, locus YOR265W, strain rbl2, stronger effect = lower value",0.984
same,normalized growth,"S. cerevisiae deletion strains, locus YOR270C, strain vph1, stronger effect = lower value",1.03
same,normalized growth,"S. cerevisiae deletion strains, locus YOR290C, strain snf2, stronger effect = lower value",1.03
same,normalized growth,"S. cerevisiae deletion strains, locus YOR316C, strain cot1, stronger effect = lower value",0.987
same,normalized growth,"S. cerevisiae deletion strains, locus YPL051W, strain arl3, stronger effect = lower value",1
same,normalized growth,"S. cerevisiae deletion strains, locus YPL055C, strain LGE1, stronger effect = lower value",1.02
same,normalized growth,"S. cerevisiae deletion strains, locus YPL078C, strain atp4, stronger effect = lower value",1.04
same,normalized growth,"S. cerevisiae deletion strains, locus YPL106C, strain sse1, stronger effect = lower value",1.06
same,normalized growth,"S. cerevisiae deletion strains, locus YPL240C, strain hsp82, stronger effect = lower value",1.01
same,normalized growth,"S. cerevisiae deletion strains, locus YPL241C, strain CIN2, stronger effect = lower value",1.01
same,normalized growth,"S. cerevisiae deletion strains, locus YPL256C, strain CLN2, stronger effect = lower value",0.945
same,normalized growth,"S. cerevisiae deletion strains, locus YPR119W, strain clb2, stronger effect = lower value",0.982
same,normalized growth,"S. cerevisiae deletion strains, locus YPR141C, strain kar3, stronger effect = lower value",0.999
same,normalized growth,"S. cerevisiae deletion strains, locus YPR163C, strain tif3, stronger effect = lower value",0.991
same,normalized growth,"S. cerevisiae deletion strains, locus YPR167C, strain met16, stronger effect = lower value",0.987
same,normalized growth,"S. cerevisiae deletion strains, strain wtn01, stronger effect = lower value",0.97
same,normalized growth,"S. cerevisiae strains, strain wild type, stronger effect = lower value",1.02
